Target: SSR4
Assay: pooled miR-30 sensor sort-seq; sequence = guide strand
Details: shRNA
Further: reference of the scale not given here.

Row | Sequence | sensor-assay potency score (higher = more potent)
1 | TCTCAGTGGAAATGACAGCGTC | -0.63
2 | TAGATCACAAGGCCGATCGCCG | -0.829
3 | AATCTAACCTCATAGGTGCCTG | -0.709
4 | TAACCTCATAGGTGCCTGCGTG | -0.73
5 | TCGAGTGACAGGGAATTGTTTT | -0.927
6 | AAGTAGTAGATCACAAGGCCGA | -0.597
7 | TCGTCGAAGAATCTAACCTCAT | -1.5
8 | AAGAATCTAACCTCATAGGTGC | 0.237
9 | TCAGAAGTGGTGTAGTAGGAAG | -1.28
10 | TATTCCTCTGAGCCTTCCTGAG | -1.63

Target: SSTR1
Assay: as above
Details: shRNA

Row | Sequence | sensor-assay potency score (higher = more potent)
11 | TATCATTTATGTATTATCCTAA | -0.0617
12 | TTAGATCTTTCTCAAGTCCAAC | -1.71
13 | TTCAATAGTGATTTTAACCATT | -0.629
14 | TAAATTTGTATCCTCTTAGAAG | -1.31
15 | TTGGAAGTCTTCCACACTGTAG | -0.86
16 | TAGATGACCATAGAGTTCCCAC | -0.705
17 | TAAGGTGATCTTGCGCTCCGAG | 0.115
18 | TGAGTTGTTAATGAGTTCGTGA | -0.0506
19 | TTTTGAGATACACTGGAGCAGG | -0.72
20 | TTTAGGATGTAGATGTTGGTGG | -0.196
21 | TAAACAAGAAAATAACTTCTTA | -0.323
22 | TTGGTCTTTGAAAACGCGCAGT | -0.784
